Results reported in the supplement of paper PMC7380943.
Counter-ions that a name gives are not always drawn.

Key:
[1] = test system: CLZ3 (HCA2 human fibroblast dual HR-NHEJ reporter); experiment: NHEJ repair efficiency (GFP+ cells) relative to control (log10 fold); higher = more non-homologous end joining; details: 5 µM; doxycycline 0.5 ug/mL
[2] = test system: CLZ3 (HCA2 human fibroblast dual HR-NHEJ reporter); experiment: HR repair efficiency (tdTomato+ cells) relative to control (log10 fold); higher = more homologous recombination; details: 5 µM; doxycycline 0.5 ug/mL
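Wherever HR repair efficiency (tdTomato+ cells) relative to control is given: compound given one day before doxycycline, which switches on I-SceI endonuclease expression to create double-strand breaks within the integrated reporter.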
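Wherever NHEJ repair efficiency (GFP+ cells) relative to control is given: compound given one day ahead of doxycycline, which switches on I-SceI endonuclease to cut the chromosomally integrated reporter and create DSBs.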

SMILES	NHEJ repair efficiency (log10) [1]	HR repair efficiency (log10) [2]
O=c1cc(-c2ccc(O)c(O)c2)oc2cc(O)c([C@@H]3O[C@H](CO)[C@@H](O)[C@H](O)[C@H]3O)c(O)c12 [Isoorientin]	-0.0953	0.00986
COC(=O)C1=CO[C@@H](O[C@@H]2O[C@H](CO)[C@@H](O)[C@H](O)[C@H]2O)[C@@H]2[C@H](C)O[C@@H](O)C[C@H]12 [Morroniside]	0.0778	0.186
CC(=O)OC1CC23CC(C)(O)C(CCC2C(C)(O)C2C4OC4C(C)(C)C12O)C3O (stereo unspecified) [Rhodojaponin Ii]	-0.0128	-0.000636
COC(=O)[C@H](c1ccccc1Cl)N1CCc2sccc2C1 [Clopidogrel bisulfate]	0.138	0.138
O=c1c(O)c(-c2ccc(O)c(O)c2)oc2cc(O)ccc12 [Fisetin]	-0.223	-0.0214
O=C(O)c1cc(O)c2c(c1)[C@@H]([C@H]1c3cc(C(=O)O)cc(O)c3C(=O)c3c(O[C@@H]4O[C@H](CO)[C@@H](O)[C@H](O)[C@H]4O)cccc31)c1cccc(O[C@@H]3O[C@H](CO)[C@@H](O)[C@H](O)[C@H]3O)c1C2=O [Sennoside B]	-0.162	0.0301
COc1ccc(-c2cc(=O)c3c(O)cc(O[C@@H]4O[C@H](CO[C@@H]5O[C@@H](C)[C@H](O)[C@@H](O)[C@H]5O)[C@@H](O)[C@H](O)[C@H]4O)cc3o2)cc1 [Linarin]	-0.0758	0.00777
C[C@@H]1C(=O)O[C@H]2C[C@@]34O[C@@H]5OC(=O)[C@H](O)[C@@]56[C@H](C(C)(C)C)[C@H](O)C(OC3=O)[C@]64[C@]21O (stereo partly specified) [Ginkgolide J]	0.0205	0.076
CC[C@H](CC[C@@H](C)[C@H]1CC[C@H]2[C@@H]3CC=C4C[C@@H](O)CC[C@]4(C)[C@H]3CC[C@]12C)C(C)C [β-Sitosterol]	0.038	0.098
O=C1C[C@@H](c2ccccc2)Oc2cc(O)cc(O)c21 [Pinocembrin]	0.123	0.0891
COc1cc(-c2oc3cc(O)cc(O)c3c(=O)c2O[C@@H]2O[C@H](CO)[C@@H](O)[C@H](O)[C@H]2O[C@@H]2O[C@@H](C)[C@H](O)[C@@H](O)[C@H]2O)ccc1O [Isorhamnetin-3-O-Nehesperidine]	-0.039	-0.0649
C[C@@H]1O[C@@H](Oc2cc(O)c3c(=O)c(O[C@@H]4O[C@@H](C)[C@H](O)[C@@H](O)[C@H]4O)c(-c4ccc(O)cc4)oc3c2)[C@H](O)[C@H](O)[C@H]1O [Kaempferitrin]	0.0262	0.0294
COc1cc(OC)c(CCC(=O)c2ccc(O)cc2)c(OC)c1	-0.0337	0.0988
C/C=C(/C)C(=O)O[C@@H]1[C@H](OC(C)=O)c2c(ccc3ccc(=O)oc23)OC1(C)C [Praeruptorin A]	-0.00436	-0.0186
CC1(C)[C@@H](O[C@H]2O[C@H](C(=O)O)[C@@H](O)[C@H](O)[C@H]2O[C@@H]2O[C@H](C(=O)O)[C@@H](O)[C@H](O)[C@H]2O)CC[C@]2(C)[C@H]3C(=O)C=C4[C@@H]5C[C@@](C)(C(=O)O)CC[C@]5(C)CC[C@@]4(C)[C@]3(C)CC[C@@H]12 [Glycyrrhizic acid]	0.142	-0.0143
CCCOC(=O)c1cc(O)c(O)c(O)c1 [Propyl gallate]	-0.0069	0.0457
CC(C)=CCC[C@](C)(O[C@@H]1O[C@H](CO)[C@@H](O)[C@H](O)[C@H]1O)[C@H]1CC[C@]2(C)[C@@H]1[C@H](O)C[C@@H]1[C@@]3(C)CC[C@H](O[C@@H]4O[C@H](CO)[C@@H](O)[C@H](O)[C@H]4O[C@@H]4O[C@H](CO)[C@@H](O)[C@H](O)[C@H]4O)C(C)(C)[C@@H]3CC[C@]12C [Ginsenoside Rd]	0.0871	0.0615
Oc1cc(O)c2c(c1)O[C@H](c1ccc(O)c(O)c1)[C@H](O)C2 [Epicatechin (EC)]	-0.238	-0.306
C[C@@]12C[C@@]3(O)O[C@@H](O1)[C@]1(COC(=O)c4ccc(O)cc4)[C@@H]3C[C@]12O[C@@H]1O[C@H](CO)[C@@H](O)[C@H](O)[C@H]1O [Oxypaeoniflorin]	0.00873	0.0237
CCCCCCCCC[C@H](O)CC(=O)CCc1ccc(O)c(OC)c1 [10-Gingerol]	0.0104	0.0717
CC(C)[C@@H]1[C@H]2OC(=O)[C@@H]1[C@@H]1CC[C@@H]3CN(C)[C@H]2[C@@]31C [Dendrobine]	0.165	0.272
COc1cc(CCC(C)=O)ccc1O [Zingerone]	0.275	0.257
C=C(C)[C@@H]1CC[C@]2(C(=O)O)CC[C@]3(C)[C@H](CC[C@@H]4[C@@]5(C)CC[C@H](O)C(C)(C)[C@@H]5CC[C@]43C)[C@@H]12 [Betulinic acid]	0.0052	0.0512
COc1ccc(CCO[C@@H]2O[C@H](CO[C@@H]3OC[C@H](O)[C@H](O)[C@H]3O)[C@@H](OC(=O)/C=C/c3ccc(O)c(OC)c3)[C@H](O[C@@H]3O[C@@H](C)[C@@H](O)[C@@H](O)[C@H]3O)[C@H]2O)cc1O [Angoroside C]	0.0985	0.3

SMILES	NHEJ repair efficiency (log10) [1]	HR repair efficiency (log10) [2]
CC1(C)CCC2(CO)C(=C3C=CC4C5(C)CCC(OC6OC(COC7OC(CO)C(O)C(O)C7O)C(OC7OC(CO)C(O)C(O)C7O)C(O)C6O)C(C)(CO)C5CCC4(C)C3(C)CC2O)C1 (stereo unspecified) [Clinopodiside A]	-0.0569	0.0428
C[N+](C)(C)C[C@H](O)CC(=O)[O-] [L-Carnitine]	-0.0644	0.0663
CC(C)=CCc1cc2c(cc1O)oc(=O)c1c3ccc(O)cc3oc21 [Psoralidin]	0.31	-0.0999
OC[C@@H]1O[C@@H](OC[C@H]2O[C@@H](OC/C=C/c3ccccc3)[C@H](O)[C@@H](O)[C@@H]2O)[C@H](O)[C@H]1O [Rosarin]	0.0801	0.118
c1ccc2c(c1)OC1c3ccccc3OCC21 (stereo unspecified) [Pterocarpan]	0.112	-0.0555
COc1cc2oc(=O)ccc2c(OC)c1C[C@@H](O)C(C)(C)O [Toddalolactone]	0.0484	0.018
COc1ccc(-c2cc(=O)c3c(O)c(OC)c(O)c(OC)c3o2)cc1 [Nevadensin]	-0.111	0.0179
OCC1=C[C@@H](O)[C@]2(O[C@@H]3O[C@H](CO)[C@@H](O)[C@H](O)[C@H]3O)C=CO[C@@H](O[C@@H]3O[C@H](CO)[C@@H](O)[C@H](O)[C@H]3O)[C@H]12 [Melittoside]	-0.134	0.096
CC(=O)O[C@@H]1C[C@@]23C[C@@]24CC[C@H](O[C@@H]2OC[C@@H](O)[C@H](O)[C@H]2O)C(C)(C)[C@@H]4CC=C3[C@]2(C)C[C@@H]3OC4(C[C@@H](C)[C@@H]3[C@@]12C)OC(O)C1(C)OC41 (stereo partly specified) [Cimicifugoside]	0.0323	0.0562
COc1ccc(-c2coc3cc(O)ccc3c2=O)cc1 [Formononetin]	-0.06	0.128
C[C@@H]1CC[C@@]2(OC1)O[C@H]1C[C@H]3[C@@H]4CC[C@H]5C[C@@H](O)CC[C@]5(C)[C@H]4CC[C@]3(C)[C@H]1[C@@H]2C [Tigogenin]	0.0196	0.0468
CC1(C)CC[C@]2(C(=O)O[C@@H]3O[C@H](CO)[C@@H](O)[C@H](O)[C@H]3O)CC[C@]3(C)C(=CC[C@@H]4[C@@]5(C)CC[C@H](O[C@@H]6O[C@H](C(=O)O)[C@@H](O)[C@H](O)[C@H]6O[C@@H]6O[C@H](CO)[C@@H](O)[C@H](O)[C@H]6O)C(C)(C)[C@@H]5CC[C@]43C)[C@@H]2C1 [Ginsenoside Ro]	0.13	0.3
O=C(/C=C/c1ccc(O)c(O)c1/C=C/c1ccc(O)c(O)c1)O[C@H](Cc1ccc(O)c(O)c1)C(=O)O [Salvianolic Acid A]	0.0713	0.0119
C=C1CCC[C@]2(C)C[C@@H]3OC(=O)C(C)=C3C[C@@H]12 [Atractylenolide Ii]	-0.0767	0.118
O=c1ccc2ccccc2o1 [Coumarin]	-0.104	0.0819
COc1cc([C@@H]2Oc3c(O)cc([C@H]4Oc5cc(O)cc(O)c5C(=O)[C@@H]4O)cc3[C@H]2CO)ccc1O [Silicristin]	-0.0735	0.068
COc1ccc2c(c1O)-c1c(O)c(OC)cc3c1[C@H](C2)[N+](C)(C)CC3 [Magnoflorine hydrochloride]	-0.0605	-0.0478
OCC1=C[C@@H](O)[C@@H]2C=CO[C@@H](O[C@@H]3O[C@H](CO)[C@@H](O)[C@H](O)[C@H]3O)[C@H]12 [Aucubin]	0.0297	0.121
COc1ccc(/C=C/c2cc(O)cc(O[C@@H]3O[C@H](CO)[C@@H](O)[C@H](O)[C@H]3O)c2)cc1O [Rhapontin]	0.134	0.0931
C[C@@H]1O[C@@H](OC[C@H]2O[C@@H](OCCc3ccc(O)c(O)c3)[C@H](O)[C@@H](O)[C@@H]2OC(=O)/C=C/c2ccc(O)c(O)c2)[C@H](O)[C@H](O)[C@H]1O [Forsythoside A]	0.0797	0.189
COC(=O)[C@@]1(C)CC[C@]2(C(=O)O)CC[C@]3(C)C(=CC[C@@H]4[C@@]5(C)C[C@H](O)[C@H](O)[C@@](C)(CO)[C@@H]5CC[C@]43C)[C@@H]2C1 [Phytolaccagenin]	0.0274	0.0241
OCc1ccc(O[C@@H]2O[C@H](CO)[C@@H](O)[C@H](O)[C@H]2O)cc1 [Gastrodin]	0.113	0.307
C[C@H](CC(=O)C[C@@H](C)[C@H]1C[C@H](O)[C@@]2(C)C3=C(C(=O)C[C@]12C)[C@@]1(C)CCC(=O)C(C)(C)[C@@H]1C[C@@H]3O)C(=O)O [Ganoderic Acid A]	0.0922	0.159
CC[C@H](C)[C@@H]1NC(=O)[C@@H]2CCCN2C(=O)[C@@H]2CCCN2C(=O)[C@@H]2CCCN2C(=O)[C@H](CC(C)C)NC(=O)CNC(=O)CNC(=O)[C@H](Cc2ccccc2)NC1=O [Heterophyllin B]	0.0424	0.0454
